Results from PubChem BioAssay AID652039 (The Scripps Research Institute Molecular Screening Center, 2013).
Hit rate of the full screen: of about 370,000 compounds, about 3,300 (0.89%) were called active. This is one part of a sample in which actives are shown more often than they occur.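 Rule for the calls: active = activation above the mean of all tested compounds plus 3 SD, computed per campaign excluding outliers beyond control limits (cut at about 13% in these data); inactive = the rest.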

Target: Kallikrein-7 (Homo sapiens) (UniProt P49862)
Assay: activation of human kallikrein-7 proenzyme – biochemical, fluorescence intensity, primary screen (AID 652039)
Details: purified proKLK7, EDANS-DABCYL substrate fluorescence; at 7 µM; active compounds read high

Sequence of Kallikrein-7 (Homo sapiens) (P49862 whole entry, looked up): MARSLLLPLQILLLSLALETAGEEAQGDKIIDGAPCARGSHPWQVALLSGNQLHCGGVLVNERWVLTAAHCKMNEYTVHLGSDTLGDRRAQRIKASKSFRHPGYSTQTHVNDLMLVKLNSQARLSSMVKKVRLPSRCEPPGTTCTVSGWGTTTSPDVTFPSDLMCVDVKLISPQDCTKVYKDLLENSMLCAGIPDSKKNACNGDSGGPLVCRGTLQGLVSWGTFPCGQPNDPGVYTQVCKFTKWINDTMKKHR

SMILES | activation
COc1cccc(-c2nc3ccc(N4CCN(C)CC4)cc3[nH]2)c1 | 68.7% (active)
c1ccc(CCN2CCC3(CC2)OCCO3)cc1 | 0.24% (inactive)
CCOc1ccc(-c2cc(C)[n+](CCN(CC)CC)c(-c3ccc(OCC)cc3)c2)cc1 | 44.7% (active)
O=S(=O)(c1ccccc1)N1CCC2CCNC2C1 (stereo not given) | -0.08% (inactive)
COc1ccc2c(c1)[C@@]13CCCCC1[C@@H](C2)NCC3 (stereo not given in full) | 0.08% (inactive)
Cc1cc(N2CCNC[C@@H]2C)ccc1N1CC[C@H](O)C1 | 1.32% (inactive)
COc1ccc(-c2nn(CCC#N)cc2C(=O)O)cc1 | -0.57% (inactive)
Cc1nc2ccc(N3CCN(C)CC3)cc2nc1C | 83.6% (active)
COC(=O)COc1cc(C)cc2oc(=O)c3c(c12)CCCC3 | 14.7% (active)
Cc1cc(OCc2cc(C(=O)O)oc2C)c2c3c(c(=O)oc2c1)CCCC3 | 9.69% (inactive)
CCN(CC)C(=O)[C@@H]1C=C2c3cccc4[nH]c(Br)c(c34)C[C@H]2N(C)C1 | -1.09% (inactive)
COc1cc(OC)cc(C(=O)NCCN2CCC3(CC2)C(=O)NCN3c2ccccc2)c1 | 0.06% (inactive)
COc1ccc(C(=O)CC2C(=O)N(C)C(=O)N(C)C2=O)cc1 | -0.07% (inactive)
c1ccc2sc(C3CCCNC3)nc2c1 (stereo not given) | 0.61% (inactive)
COP(=O)(Sc1ccccc1)C(Cc1ccccc1)NC(=O)OCc1ccccc1 (stereo not given) | 0.08% (inactive)
COc1cc(Cn2c(N)c(C(=O)NCc3ccco3)c3nc4ccccc4nc32)cc(OC)c1OC | -1.84% (inactive)
O=C(OCCN1CCOCC1)C1(c2ccccc2)CCCC1 | 0.22% (inactive)
Cc1ccccc1CCC[C@@H](CC1CCCCC1)CN(C)C(=O)Oc1ccccc1 | 0.38% (inactive)
C[C@H]1CN([C@@H](C)CO)C(=O)CCCn2nncc2CO[C@H]1CN(C)C(=O)Oc1ccccc1 | -0.02% (inactive)
CCC(C)NC1(c2ccccc2)CCCCC1 (stereo not given) | 0.13% (inactive)
Clc1ccc([C@@H]2CC3CCC2N3)cn1 (stereo not given in full) | 0.62% (inactive)
CCOC(=O)c1c(N)n(CCN2CCOCC2)c2nc3ccccc3nc12 | 27.2% (active)
Brc1ccc2c(c1)CNCc1cnnn1-2 | 0.31% (inactive)
CS(=O)(=O)N1CCC2CCNC2C1 (stereo not given) | -0.49% (inactive)
COc1ccccc1C1=NCc2nnc(CSC)n2-c2ccc(Cl)cc21 | -0.06% (inactive)
